# Measurements: the supplement of paper PMC4466140
# B1: unnamed (peptide)
# chain: LLLLFVPDSPYDPAI
# Columns and labels:
# Assay in all cases: SPOT peptide array binding signal intensity (averaged, normalized) (arbitrary units (background-subtracted, floor 0; scale differs between SH3 domains)); higher = stronger binding of the SH3 domain to the peptide
# CaNbp2 = target: CaNbp2
# Method in brief: (§1)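 Cellulose membranes carried synthetic 15-mer peptides with cysteines swapped for serines. These were incubated overnight at 4°C with 10 μg/ml of GST-fused SH3 domains from four yeast species in TBS-based blocking buffer. Binding signal, detected with anti-GST antibody and quantified in Genespotter, is the normalized, background-subtracted spot intensity averaged over replicates, in arbitrary units specific to each domain.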
# CaRvs167 = target: CaRvs167
# Method in brief: as §1
# CaRvs167-3 = target: CaRvs167-3
# Method in brief: as §1
# CaSho1 = target: CaSho1
# Method in brief: as §1
# CaSla1-D1-D2 = target: CaSla1-D1-D2
# Method in brief: as §1
# CaSla1-D3 = target: CaSla1-D3
# Method in brief: as §1
# ScAbp1 = target: ScAbp1
# Method in brief: as §1
# ScBbc1 = target: ScBbc1
# Method in brief: as §1
# ScBem1-D1 = target: ScBem1-D1
# Method in brief: as §1
# ScBzz1-D1 = target: ScBzz1-D1
# Method in brief: as §1
# ScBzz1-D2 = target: ScBzz1-D2
# Method in brief: as §1
# ScCyk3 = target: ScCyk3
# Method in brief: as §1
# ScFus1 = target: ScFus1
# Method in brief: as §1
# ScHof1 = target: ScHof1
# Method in brief: as §1
# ScHse1 = target: ScHse1
# Method in brief: as §1
# ScLsb1 = target: ScLsb1
# Method in brief: as §1
# ScLsb2 = target: ScLsb2
# Method in brief: as §1
# ScLsb3 = target: ScLsb3
# Method in brief: as §1
# ScLsb4 = target: ScLsb4
# Method in brief: as §1
# ScMyo3 = target: ScMyo3
# Method in brief: as §1
# ScMyo5 = target: ScMyo5
# Method in brief: as §1
# ScNbp2 = target: ScNbp2
# Method in brief: as §1
# ScPex13 = target: ScPex13
# Method in brief: as §1
# ScRvs167 = target: ScRvs167
# Method in brief: as §1
# ScSho1 = target: ScSho1
# Method in brief: as §1
# ScSla1-D1-D2 = target: ScSla1-D1-D2
# Method in brief: as §1
# ScSla1-D3 = target: ScSla1-D3
# Method in brief: as §1
# SpAbp1-D1 = target: SpAbp1-D1
# Method in brief: as §1
# SpBbc1 = target: SpBbc1
# Method in brief: as §1
# SpBzz1-D1 = target: SpBzz1-D1
# Method in brief: as §1
# SpBzz1-D2 = target: SpBzz1-D2
# Method in brief: as §1
# SpCyk3 = target: SpCyk3
# Method in brief: as §1
# SpHof1 = target: SpHof1
# Method in brief: as §1
# SpHof1-2 = target: SpHof1-2
# Method in brief: as §1
# SpHof1-3 = target: SpHof1-3
# Method in brief: as §1
# SpHse1 = target: SpHse1
# Method in brief: as §1
# SpLsb1 = target: SpLsb1
# Method in brief: as §1
# SpLsb4 = target: SpLsb4
# Method in brief: as §1
# SpMyo1 = target: SpMyo1
# Method in brief: as §1
# SpNbp2 = target: SpNbp2
# Method in brief: as §1
# SpPex13 = target: SpPex13
# Method in brief: as §1
# SpRvs167 = target: SpRvs167
# Method in brief: as §1
# SpSla1-D1-D2 = target: SpSla1-D1-D2
# Method in brief: as §1
# SpSla1-D3 = target: SpSla1-D3
# Method in brief: as §1
binder,measurement,setting,value
B1,SPOT peptide array binding signal intensity,CaNbp2,264
same,SPOT peptide array binding signal intensity,CaRvs167,15.8
same,SPOT peptide array binding signal intensity,CaRvs167-3,3.5
same,SPOT peptide array binding signal intensity,CaSho1,611
same,SPOT peptide array binding signal intensity,CaSla1-D1-D2,6.5
same,SPOT peptide array binding signal intensity,CaSla1-D3,11.5
same,SPOT peptide array binding signal intensity,ScAbp1,≤ 0
same,SPOT peptide array binding signal intensity,ScBbc1,0.25
same,SPOT peptide array binding signal intensity,ScBem1-D1,7
same,SPOT peptide array binding signal intensity,ScBzz1-D1,31
same,SPOT peptide array binding signal intensity,ScBzz1-D2,7
same,SPOT peptide array binding signal intensity,ScCyk3,37
same,SPOT peptide array binding signal intensity,ScFus1,1060
same,SPOT peptide array binding signal intensity,ScHof1,2.25
same,SPOT peptide array binding signal intensity,ScHse1,662
same,SPOT peptide array binding signal intensity,ScLsb1,≤ 0
same,SPOT peptide array binding signal intensity,ScLsb2,≤ 0
same,SPOT peptide array binding signal intensity,ScLsb3,≤ 0
same,SPOT peptide array binding signal intensity,ScLsb4,1
same,SPOT peptide array binding signal intensity,ScMyo3,≤ 0
same,SPOT peptide array binding signal intensity,ScMyo5,≤ 0
same,SPOT peptide array binding signal intensity,ScNbp2,74
same,SPOT peptide array binding signal intensity,ScPex13,0.25
same,SPOT peptide array binding signal intensity,ScRvs167,0.333
same,SPOT peptide array binding signal intensity,ScSho1,1530
same,SPOT peptide array binding signal intensity,ScSla1-D1-D2,≤ 0
same,SPOT peptide array binding signal intensity,ScSla1-D3,27.5
same,SPOT peptide array binding signal intensity,SpAbp1-D1,1
same,SPOT peptide array binding signal intensity,SpBbc1,≤ 0
same,SPOT peptide array binding signal intensity,SpBzz1-D1,26
same,SPOT peptide array binding signal intensity,SpBzz1-D2,1.5
same,SPOT peptide array binding signal intensity,SpCyk3,25
same,SPOT peptide array binding signal intensity,SpHof1,6.25
same,SPOT peptide array binding signal intensity,SpHof1-2,5.5
same,SPOT peptide array binding signal intensity,SpHof1-3,85.5
same,SPOT peptide array binding signal intensity,SpHse1,1440
same,SPOT peptide array binding signal intensity,SpLsb1,≤ 0
same,SPOT peptide array binding signal intensity,SpLsb4,2
same,SPOT peptide array binding signal intensity,SpMyo1,3
same,SPOT peptide array binding signal intensity,SpNbp2,195
same,SPOT peptide array binding signal intensity,SpPex13,20
same,SPOT peptide array binding signal intensity,SpRvs167,≤ 0
same,SPOT peptide array binding signal intensity,SpSla1-D1-D2,3
same,SPOT peptide array binding signal intensity,SpSla1-D3,1
